Laboratory results taken from PubChem BioAssay AID1159580 (chemical genetic matrix, 2015).
About 2,000 (36%) of roughly 5,500 compounds were called active. Another 18% or so got no clear call; they are omitted. Cut-off read from the data, not from the text of the source: active = normalized growth mostly below about 0.91 (no sharp cut-off); inconclusive = no clear call, values can overlap the other calls; inactive = mostly above about 0.92. The list shows a part of the results.

Assay: chemical genetic growth profiling, strain panel (AID 1159580);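 note: tested at 20 µM; growth read once vehicle control cultures reached saturation at 30 °C; 1 = growth at the plate median or of vehicle wells; lower values mean less growth of the strain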
Settings: growth OD

Measured: normalized growth

C=C1C(=O)OC2CC1C(OC(C)=O)C/C(C)=C/CC/C(C)=C/CC[C@]2(C)O (stereo partly specified)
inactive: S. cerevisiae deletion strains, locus YJR043C, strain POL32, active compounds read low 1.04 | S. cerevisiae deletion strains, locus YJR075W, strain HOC1, active compounds read low 0.999 | S. cerevisiae deletion strains, locus YKL009W, strain mrt4, active compounds read low 0.998 | S. cerevisiae deletion strains, locus YKL068W, active compounds read low 1.01 | S. cerevisiae deletion strains, locus YKL085W, strain MDH1 (second series), active compounds read low 0.99 | S. cerevisiae deletion strains, locus YKL085W, strain MDH1, active compounds read low 0.99 | S. cerevisiae deletion strains, locus YKL160W, strain elf1, active compounds read low 0.982 | S. cerevisiae deletion strains, locus YKR001C, strain vps1, active compounds read low 1.02 | S. cerevisiae deletion strains, locus YKR026C, strain gcn3, active compounds read low 0.997 | S. cerevisiae deletion strains, locus YKR091W, strain srl3, active compounds read low 0.981 | S. cerevisiae deletion strains, locus YLL001W, strain dnm1, active compounds read low 0.973 | S. cerevisiae deletion strains, locus YLL026W, active compounds read low 0.987 | S. cerevisiae deletion strains, locus YLL041C, strain sdh2, active compounds read low 0.993 | S. cerevisiae deletion strains, locus YLR027C, strain aat2, active compounds read low 1.01 | S. cerevisiae deletion strains, locus YLR039C, strain RIC1, active compounds read low 0.894 | S. cerevisiae deletion strains, locus YLR058C, strain SHM2, active compounds read low 1.02 | S. cerevisiae deletion strains, locus YLR102C, strain apc9, active compounds read low 1.02 | S. cerevisiae deletion strains, locus YLR221C, strain rsa3, active compounds read low 1.03 | S. cerevisiae deletion strains, locus YLR258W, strain gsy2, active compounds read low 1 | S. cerevisiae deletion strains, locus YLR262C, strain YPT6 (second series), active compounds read low 0.916 | S. cerevisiae deletion strains, locus YLR262C, strain YPT6, active compounds read low 0.858 | S. cerevisiae deletion strains, locus YLR268W, strain sec22, active compounds read low 1 | S. cerevisiae deletion strains, locus YLR320W, strain mms22, active compounds read low 1.03 | S. cerevisiae deletion strains, locus YLR330W, strain CHS5, active compounds read low 1.03 | S. cerevisiae deletion strains, locus YLR342W, strain FKS1 (second series), active compounds read low 0.993 | S. cerevisiae deletion strains, locus YLR342W, strain FKS1, active compounds read low 0.995 | S. cerevisiae deletion strains, locus YLR357W, strain rsc2, active compounds read low 1.02 | S. cerevisiae deletion strains, locus YLR370C, strain arc18, active compounds read low 0.998 | S. cerevisiae deletion strains, locus YLR371W, strain rom2, active compounds read low 1.02 | S. cerevisiae deletion strains, locus YLR384C, strain iki3, active compounds read low 0.997 | S. cerevisiae deletion strains, locus YLR418C, strain cdc73, active compounds read low 1.06 | S. cerevisiae deletion strains, locus YML016C, strain PPZ1, active compounds read low 1.01 | S. cerevisiae deletion strains, locus YML032C, strain rad52, active compounds read low 1.01 | S. cerevisiae deletion strains, locus YML120C, strain ndi1, active compounds read low 0.99 | S. cerevisiae deletion strains, locus YML124C, strain tub3, active compounds read low 1.01 | S. cerevisiae deletion strains, locus YMR058W, strain fet3, active compounds read low 0.99 | S. cerevisiae deletion strains, locus YMR078C, strain ctf18, active compounds read low 1.01 | S. cerevisiae deletion strains, locus YMR125W, strain sto1, active compounds read low 0.973 | S. cerevisiae deletion strains, locus YMR129W, active compounds read low 0.997 | S. cerevisiae deletion strains, locus YMR205C, strain PFK2, active compounds read low 0.985 | S. cerevisiae deletion strains, locus YMR223W, strain ubp8, active compounds read low 1 | S. cerevisiae deletion strains, locus YMR231W, strain pep5, active compounds read low 0.976 | S. cerevisiae deletion strains, locus YMR263W, strain SAP30, active compounds read low 1.01 | S. cerevisiae deletion strains, locus YMR307W, strain GAS1, active compounds read low 0.977 | S. cerevisiae deletion strains, locus YNL067W, strain RPL9B, active compounds read low 1.01 | S. cerevisiae deletion strains, locus YNL071W, strain lat1, active compounds read low 0.996 | S. cerevisiae deletion strains, locus YNL128W, strain TEP1, active compounds read low 1.03 | S. cerevisiae deletion strains, locus YNL153C, strain GIM3, active compounds read low 1.04 | S. cerevisiae deletion strains, locus YNL209W, strain ssb2, active compounds read low 0.991 | S. cerevisiae deletion strains, locus YNL233W, strain BNI4, active compounds read low 1.02 | S. cerevisiae deletion strains, locus YNL248C, strain rpa49, active compounds read low 0.988 | S. cerevisiae deletion strains, locus YNL250W, strain rad50, active compounds read low 1.04 | S. cerevisiae deletion strains, locus YNL271C, strain bni1, active compounds read low 1.02 | S. cerevisiae deletion strains, locus YNL298W, strain CLA4, active compounds read low 1.01 | S. cerevisiae deletion strains, locus YNL307C, strain MCK1, active compounds read low 1.03 | S. cerevisiae deletion strains, locus YNL322C, strain KRE1 (second series), active compounds read low 1.01 | S. cerevisiae deletion strains, locus YNL322C, strain KRE1, active compounds read low 1 | S. cerevisiae deletion strains, locus YNR049C, strain mso1, active compounds read low 0.994 | S. cerevisiae deletion strains, locus YNR052C, strain pop2, active compounds read low 1.01 | S. cerevisiae deletion strains, locus YOL012C, strain htz1 0.807 | S. cerevisiae deletion strains, locus YOL147C, strain pex11, active compounds read low 1.03 | S. cerevisiae deletion strains, locus YOR001W, strain rrp6, active compounds read low 1.01 | S. cerevisiae deletion strains, locus YOR061W, strain CKA2, active compounds read low 1.02 | S. cerevisiae deletion strains, locus YOR069W, strain VPS5, active compounds read low 1.01 | S. cerevisiae deletion strains, locus YOR070C, strain gyp1, active compounds read low 0.995 | S. cerevisiae deletion strains, locus YOR080W, strain dia2, active compounds read low 1.01 | S. cerevisiae deletion strains, locus YOR083W, strain WHI5, active compounds read low 0.985 | S. cerevisiae deletion strains, locus YOR106W, strain vam3, active compounds read low 1 | S. cerevisiae deletion strains, locus YOR136W, strain idh2, active compounds read low 1.02 | S. cerevisiae deletion strains, locus YOR144C, strain elg1, active compounds read low 1.02 | S. cerevisiae deletion strains, locus YOR184W, strain ser1, active compounds read low 1.02 | S. cerevisiae deletion strains, locus YOR265W, strain rbl2, active compounds read low 0.996 | S. cerevisiae deletion strains, locus YOR270C, strain vph1, active compounds read low 0.937 | S. cerevisiae deletion strains, locus YOR290C, strain snf2, active compounds read low 0.961 | S. cerevisiae deletion strains, locus YOR316C, strain cot1, active compounds read low 1.01 | S. cerevisiae deletion strains, locus YPL051W, strain arl3, active compounds read low 1.01 | S. cerevisiae deletion strains, locus YPL078C, strain atp4, active compounds read low 0.96 | S. cerevisiae deletion strains, locus YPL106C, strain sse1, active compounds read low 0.991 | S. cerevisiae deletion strains, locus YPL240C, strain hsp82, active compounds read low 1 | S. cerevisiae deletion strains, locus YPL241C, strain CIN2, active compounds read low 1 | S. cerevisiae deletion strains, locus YPR119W, strain clb2, active compounds read low 1.01 | S. cerevisiae deletion strains, locus YPR141C, strain kar3, active compounds read low 1.01 | S. cerevisiae deletion strains, locus YPR163C, strain tif3, active compounds read low 1 | S. cerevisiae deletion strains, locus YPR167C, strain met16, active compounds read low 1.01 | S. cerevisiae deletion strains, strain wtn01, active compounds read low 1.02 | S. cerevisiae strains, strain wild type, active compounds read low 1.01
